Experiment [1] in a line: NCI Yeast Anticancer Drug Screen. Data for the rad50 strain (AID 155).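 Note: 0% = growth of vehicle-only cultures of the same strain.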 The following applies: S. cerevisiae rad50 strain growth inhibition; at 50.0 µM; stronger effect = higher value. Put shortly:
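Inhibition values express reduced yeast growth in compound-treated cultures relative to vehicle-treated controls.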

Experiment [2] can be described thus: NCI Yeast Anticancer Drug Screen. Data for the mec2-1 strain (AID 157). Particulars: S. cerevisiae mec2-1 strain, at 50.0 µM, stronger effect = higher value. Put shortly: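 Compounds were applied to mec2-1 yeast cells. Their growth was then compared with that of vehicle-treated cultures to give growth inhibition.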
The nature of experiment [3]: NCI Yeast Anticancer Drug Screen. Data for the sgs1 mgt1 strain (AID 161).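 Note: 0% = growth of cultures given vehicle only.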 Particulars: S. cerevisiae sgs1 mgt1 strain, at 50.0 µM, stronger effect = higher value. Put shortly: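 Compounds are added to genetically altered yeast, and growth is compared with cultures given vehicle alone to give percent inhibition.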
A short description of experiment [4]: NCI Yeast Anticancer Drug Screen. Data for the cln2 rad14 strain (AID 165).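 Note: 0% = growth equal to vehicle treated cultures.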 The following applies: S. cerevisiae cln2 rad14 strain, at 50.0 µM, stronger effect = higher value. Put shortly:
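Strain: cln2 rad14 yeast, altered in cell cycle control and DNA damage repair. Read-out: growth inhibition vs vehicle.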

Experiment [5] is described as follows: NCI Yeast Anticancer Drug Screen. Data for the bub3 strain (AID 167). Particulars: S. cerevisiae bub3 mutant strain, at 50.0 µM, stronger effect = higher value. An outline of the steps: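 Steps: expose the mutant yeast strain to compound; grow alongside vehicle-treated cultures; measure growth; express inhibition against the vehicle cultures.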
The nature of experiment [6]: NCI Yeast Anticancer Drug Screen. Data for the mlh1 rad18 strain (AID 175). Particulars: S. cerevisiae mlh1 rad18 strain growth inhibition; at 50.0 µM; stronger effect = higher value. Put shortly: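 A repair-deficient yeast strain is exposed to test compound, and growth is scored relative to vehicle-treated controls.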

Growth inhibition data for 37 molecules are collected here from PubChem BioAssay (NCI).

This is part of a sample that, as a whole, favours compounds with a hit. Of some 79,000 tested, about 15% had one in any assay. A number with no mark means an inactive call. Active and inactive are the calls of the source. Cut-off read from the data, not from the text of the source: active = growth inhibition above about 70%; inactive = the rest.

Regarding `CN1C(=O)N/C(=C\c2ccc(S(=O)(=O)NN)cc2)C1=O`, the growth inhibition was 4.05% in experiment [1]; 9.6% in experiment [2]; 24.7% in experiment [3]; 11.7% in experiment [4]; -18.8% in experiment [5]; 39.2% in experiment [6].

Take `[Cl][Pt+2][Cl].[NH-]C1CCCCC1C1CCCCC1[NH-]` (configuration not stated): the growth inhibition in experiment [1] is 14.6%; in experiment [2], -12.4%; in experiment [3] it was -29.2%; in experiment [4], -41.2%; in experiment [5] it was -29.8%; in experiment [6] it was -27.4%.

With `O=C1CSc2nc3c(I)cc(I)cc3c(=O)n21`, the growth inhibition in experiment [1] is 2.65%; in experiment [2] it was 6.2%; in experiment [3] it was -0.75%; in experiment [4], -25.1%; in experiment [5], -7.3%; in experiment [6] it was -0.6%.

Turning to `[CH3][Sn]([CH3])([O]C(=O)c1ccc2c(c1)OCO2)[O]C(=O)c1ccc2c(c1)OCO2`, the growth inhibition is -0.15% in experiment [1]; -3.25% in experiment [2]; -11% in experiment [3]; -12.7% in experiment [4]; -9.7% in experiment [5]; -9.9% in experiment [6].

With `O=C1CCC2c3ccccc3NCN12` (configuration not stated), the growth inhibition in experiment [1] is 7.05%; in experiment [2], 7.75%; in experiment [3] it was -35.6%; in experiment [4], 22.4%; in experiment [5], -15.2%; in experiment [6], -31.8%.

On to `COc1ccc(/C=C2/SC(=Nc3ccccc3)N(NC(=O)Cc3ccccc3)C2=O)c(OC)c1`, for which the growth inhibition in experiment [1] is -17.9%; in experiment [2], -19.3%; in experiment [3] it was 7.45%; in experiment [4], -12.8%; in experiment [5] it was -1.85%; in experiment [6], 1.9%.

As to `CCOc1ncc(C[n+]2csc(CCO)c2C)c(N)n1`, the growth inhibition is -4.95% in experiment [1]; -8.7% in experiment [2]; 8.25% in experiment [3]; 0.8% in experiment [4]; -19.9% in experiment [5]; -5.35% in experiment [6].

Consider `CCN(CC)C(N)=Nc1cc2ccccc2c2ccccc12`, for which the growth inhibition in experiment [1] was -16.5%; in experiment [2], -22.8%; in experiment [3], -16.9%; in experiment [4] it was -45.5%; in experiment [5] it was 8.55%; in experiment [6], 5.25%.

For the molecule `CCCCCCCCCCCCCCCCCCCOc1ccc(OCCCCCCCC)cc1`, the growth inhibition in experiment [1] is 40.8%; in experiment [2], -11.8%; in experiment [3], 17.6%; in experiment [4], -11.2%; in experiment [5] it was 3.4%; in experiment [6] it was 3%.

As for `O=C(O)c1cccc(=O)o1`, the growth inhibition in experiment [1] was -3.35%; in experiment [2], -16.3%; in experiment [3], -11.3%; in experiment [4] it was 3.35%; in experiment [5], 7.1%; in experiment [6], -1.65%.

In the case of `CN1NC(c2ccc(Cl)cc2)=C(C#N)C(=O)CC1c1ccccc1` (configuration not stated), the growth inhibition in experiment [1] was 2.1%; in experiment [2], -7.95%; in experiment [3] it was -5.05%; in experiment [4], 10.5%; in experiment [5], -20.4%; in experiment [6] it was 2.35%.

Consider `CCC(C(O)c1ccccc1)[N+](=O)[O-]` (configuration not stated), for which the growth inhibition in experiment [1] was 54.8%; in experiment [2], 31.3%; in experiment [3], 9.5%; in experiment [4], -8.75%; in experiment [5] it was -11.1%; in experiment [6], 10.3%.

For `Cc1cccc2c1Oc1ccccc1C2NC(=O)c1ccc([N+](=O)[O-])cc1` (configuration not stated), the growth inhibition in experiment [1] is -19.4%; in experiment [2] it was -15.4%; in experiment [3], -34.5%; in experiment [4], -0.9%; in experiment [5] it was -23.4%; in experiment [6] it was -18%.

Take `O=c1c2ccccc2nc2sc3nc4ccccc4c(=O)n3n12`: the growth inhibition in experiment [1] was 4%; in experiment [2], -10.8%; in experiment [3] it was -8.85%; in experiment [4] it was -56%; in experiment [5] it was -4.2%; in experiment [6], -11.8%.

`COc1ccc(C2C(Cl)C(=O)N2NC(=O)c2ccccc2O)cc1` (configuration not stated): the growth inhibition in experiment [1] was -27.2%; in experiment [2], -17.4%; in experiment [3], -38.1%; in experiment [4], -1.45%; in experiment [5], -4.6%; in experiment [6], -34.8%.

With `Cc1ccc(N=Cc2ccc3c(c2)OCO3)cc1C`, the growth inhibition was 8.05% in experiment [1]; 6.2% in experiment [2]; 9.65% in experiment [3]; 40.6% in experiment [4]; 10.1% in experiment [5]; 29.2% in experiment [6].

As to `Fc1ccc(-c2nc3ccccc3[nH]2)cc1`, the growth inhibition is -9.6% in experiment [1]; 23.9% in experiment [2]; -1.2% in experiment [3]; -8.4% in experiment [4]; -4.4% in experiment [5]; -7.05% in experiment [6].

As for `COc1ccccc1-n1on1-c1ccccc1OC`, the growth inhibition in experiment [1] was 4.3%; in experiment [2], 18.1%; in experiment [3], -3.4%; in experiment [4] it was -30.9%; in experiment [5], 9.75%; in experiment [6], 20.1%.

Regarding `C=C(CCCC(=C)C(N)=O)C(N)=O`, the growth inhibition is -14.4% in experiment [1]; -14.5% in experiment [2]; -12.1% in experiment [3]; 2.55% in experiment [4]; -0.85% in experiment [5]; -27.4% in experiment [6].

Consider `CC(=O)c1cccc(NCn2nnc3ccccc32)c1`, for which the growth inhibition was -47.5% in experiment [1]; -8.65% in experiment [2]; -62.3% in experiment [3]; -4.25% in experiment [4]; -45.4% in experiment [5]; -34.5% in experiment [6].

Take `Cn1c(=O)c2c(-c3ccccc3)cc(-c3ccccc3)nc2n(C)c1=O`: the growth inhibition in experiment [1] is -18.8%; in experiment [2], -16.1%; in experiment [3], 1.95%; in experiment [4], -30.7%; in experiment [5], -10.7%; in experiment [6] it was -21.4%.

In the case of `O=C(Nc1cc(C(=O)Nc2cccc(S(=O)(=O)O)c2)cc(C(=O)Nc2cccc(S(=O)(=O)O)c2)c1)c1cccc(C(=O)Nc2cc(C(=O)Nc3cccc(S(=O)(=O)O)c3)cc(C(=O)Nc3cccc(S(=O)(=O)O)c3)c2)c1`, the growth inhibition is -0.1% in experiment [1]; -0.1% in experiment [2]; -15.4% in experiment [3]; 3.4% in experiment [4]; 4.8% in experiment [5]; -5.55% in experiment [6].

With `Cc1ccc(/C=N/NC(=O)c2ccccc2NC(=O)c2ccccc2)cc1`, the growth inhibition in experiment [1] was 57.4%; in experiment [2], 80.6% (active); in experiment [3], 85.4% (active); in experiment [4] it was 62%; in experiment [5] it was 70.8% (active); in experiment [6] it was 69.8%.

Consider `Cc1nc(N)nc(CCC(=O)Nc2cccc(C(F)(F)F)c2)c1-c1ccc(Cl)cc1`, for which the growth inhibition in experiment [1] was 12.2%; in experiment [2] it was -2.9%; in experiment [3], 6.7%; in experiment [4], 7.45%; in experiment [5], -3.6%; in experiment [6] it was 11.1%.

On to `CC1(C)CC(=NNC(N)=S)CC(C)(C)N1`, for which the growth inhibition in experiment [1] is 1.3%; in experiment [2], -7.2%; in experiment [3], 14.3%; in experiment [4], -51.9%; in experiment [5], -16.2%; in experiment [6], -0.95%.

With `CCOc1ccc(NC(=O)CCc2nnc(SC)o2)cc1`, the growth inhibition is 20.5% in experiment [1]; -17.2% in experiment [2]; -4.75% in experiment [3]; -16.4% in experiment [4]; 29.1% in experiment [5]; 23.2% in experiment [6].

Regarding `C1CCC2C3CCC(O3)C2C1` (configuration not stated), the growth inhibition in experiment [1] was -4.2%; in experiment [2], 1.05%; in experiment [3] it was 5.4%; in experiment [4] it was -33.7%; in experiment [5] it was -39.1%; in experiment [6], 2.35%.

As to `COC(=O)COc1ccc(Cl)cc1C(=O)O`, the growth inhibition was 23.5% in experiment [1]; 6.1% in experiment [2]; 9.8% in experiment [3]; -11.8% in experiment [4]; 27.5% in experiment [5]; 17.1% in experiment [6].

As for `Cc1ccc(S(=O)(=O)CC(=O)c2ccc(Br)cc2)cc1`, the growth inhibition was -2.7% in experiment [1]; -21.2% in experiment [2]; -16.4% in experiment [3]; 4.9% in experiment [4]; 6.55% in experiment [5]; 8.75% in experiment [6].

As to `[N-]=[N+]=NC(c1ccccc1)S(=O)c1ccccc1` (configuration not stated), the growth inhibition in experiment [1] was 98.1% (active); in experiment [2], 98.5% (active); in experiment [3], 95.8% (active); in experiment [4] it was 48%; in experiment [5], 96.3% (active); in experiment [6], 91% (active).

For `CCC(O)C(C)[N+](=O)[O-]` (configuration not stated), the growth inhibition in experiment [1] was 28%; in experiment [2] it was -1.85%; in experiment [3] it was 7.45%; in experiment [4], 6%; in experiment [5] it was 1.75%; in experiment [6], 3.75%.

As to `O=C(NCCCCCCNC(=O)Oc1ccccc1F)Oc1ccccc1F`, the growth inhibition in experiment [1] was -13.6%; in experiment [2], -14.5%; in experiment [3], -6.5%; in experiment [4] it was -0.05%; in experiment [5], 6.4%; in experiment [6], -20.9%.

For the molecule `OC(CBr)CBr`, the growth inhibition in experiment [1] was 1.8%; in experiment [2] it was -7.45%; in experiment [3], 0.4%; in experiment [4], -42.8%; in experiment [5], -3.05%; in experiment [6] it was 9.9%.

On to `Cn1nc(NC(=O)c2cc(N)nn2C)cc1C(=O)Nc1ccc2cc(S(=O)(=O)O)cc(S(=O)(=O)O)c2c1`, for which the growth inhibition was -14.1% in experiment [1]; -16.7% in experiment [2]; -10.3% in experiment [3]; 7.65% in experiment [4]; 13.7% in experiment [5]; -3% in experiment [6].

Consider `CC12CCC3C(CCC4CCCCC43C)C1CCC2CO` (configuration not stated), for which the growth inhibition in experiment [1] was 21.8%; in experiment [2] it was 16.4%; in experiment [3] it was 17.8%; in experiment [4], -11.3%; in experiment [5] it was 23.2%; in experiment [6], 36.5%.

Take `CC1(C)C(O)c2ccccc2OC1N1CCN(C2Oc3ccccc3C(O)C2(C)C)CC1` (configuration not stated): the growth inhibition was -18.4% in experiment [1]; -1.35% in experiment [2]; 23.8% in experiment [3]; -4.65% in experiment [4]; -10.8% in experiment [5]; -8.6% in experiment [6].

For the molecule `CC1(C)C(=NNC(=S)NN)C(C)(C)C1=NNC(=S)NN`, the growth inhibition in experiment [1] was 40.5%; in experiment [2], 36%; in experiment [3], 42.4%; in experiment [4] it was 18.9%; in experiment [5], 46.5%; in experiment [6], 38.7%.
